The values that follow come from paper PMC7819943, “Rice protein-binding microarrays: a tool to detect cis-acting elements near promoter regions in rice”.

The full ranking holds about 35,000 sequences; the median of “fluorescence intensity (a.u.)” is about 10,000, and the highest 2% start at about 52,000. The sample holds the highest values, similar sequences and a random draw of the others, so the mix is not that of the screen.

The target in the test is T1, OsWOX13 (Oryza sativa, UniProt Q5QMM3 1-267).
T1 sequence: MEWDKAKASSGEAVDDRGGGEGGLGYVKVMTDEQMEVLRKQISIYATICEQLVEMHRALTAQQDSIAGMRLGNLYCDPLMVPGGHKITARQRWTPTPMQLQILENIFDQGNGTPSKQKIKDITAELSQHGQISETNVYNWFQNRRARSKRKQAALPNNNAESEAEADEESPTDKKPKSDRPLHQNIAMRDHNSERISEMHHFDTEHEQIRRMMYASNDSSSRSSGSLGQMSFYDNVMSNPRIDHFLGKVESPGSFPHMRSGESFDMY
As to the kind of experiment: protein-binding microarray (RPBM); PBS, 2% BSA, 51.3 ng/ul salmon testes DNA, 50 uM zinc acetate, 200 nM TF, 25 C, 1 h; high values mean tight binding. Conditions: protein: recombinant; tags: N-terminal polyhistidine and DsRed monomer fusion (pET32a); label: CyDye5-dUTP incorporated in the synthesized complementary strand; 3' TTTTT single-stranded linker to array surface; dsDNA, one strand shown. In a few lines:
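Ni–NTA purification followed expression in E. coli BL21-CodonPlus of transcription factors fused N-terminally to a polyhistidine tag and DsRed. At 200 nM in PBS with 2% BSA, salmon testes DNA and 50 µM zinc acetate, the protein was incubated for 1 h at 25 °C with a custom Agilent array that had been primer-extended with Cy5-dUTP and blocked with 2% BSA. After washing, the array was read on an Axon 4000B scanner. The binding signal is per-feature fluorescence intensity in arbitrary units.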
Turning to “AAATTTATGTAATTATTATTTATTTTATTGTGACTTGATTCGGAGTCACCTAGTGCAG”, the binding signal is 8590 fluorescence intensity (a.u.).

In the case of “TGAGGAGCAATTAATGAGTTTGATGGACAGAGATAATAGCCGGAGTCACCTAGTGCAG”, the binding signal was 9490 fluorescence intensity (a.u.).

Regarding “TTTGGATTGATCATGGTCATTTGTACTTTTGTAGTCTTTACGGAGTCACCTAGTGCAG”, the binding signal is 21500 fluorescence intensity (a.u.).

As for “AATAATAATTAATTATAGTAATTAATCATTAATTTTGTACCGGAGTCACCTAGTGCAG”, the binding signal was 64100 fluorescence intensity (a.u.).

In the case of “TCCTTTATTATCTGTAATTGTAAAATCTTCAGATGAACACCGGAGTCACCTAGTGCAG”, the binding signal was 6210 fluorescence intensity (a.u.).

“TCTTGATTGAAACAATCTTTTGATCCCATAATCTTGCCCGCGGAGTCACCTAGTGCAG”: the binding signal is 63700 fluorescence intensity (a.u.).

As to “TCAATTAATTAATTAATTAACTACACTTTCACACGAGTCTCGGAGTCACCTAGTGCAG”, the binding signal is 52700 fluorescence intensity (a.u.).

With “GATGGTCTATTAGTCCGTGATTAATTAAGTATTAGCTATTCGGAGTCACCTAGTGCAG”, the binding signal is 8910 fluorescence intensity (a.u.).

For “TAGCTTAATTTGATTTCTATTTAAGACCTTGACATTAACGCGGAGTCACCTAGTGCAG”, the binding signal was 24400 fluorescence intensity (a.u.).

For the sequence “CCCTCAATCAGCTGGTCGGCTGGTCGCACACACCACGTTCCGGAGTCACCTAGTGCAG”, the binding signal is 11500 fluorescence intensity (a.u.).

For “GTAGCAATCAAATATGGGCCGGTCAATTGTTCGCGGTAGACGGAGTCACCTAGTGCAG”, the binding signal is 4130 fluorescence intensity (a.u.).

For the sequence “CCTCATCCCTGATTGTGATTTTCTTTCCACACCACCCGGACGGAGTCACCTAGTGCAG”, the binding signal was 19500 fluorescence intensity (a.u.).

Take “CAAAACGAAATTGATAGATCTTAATGAGTTGTACAACTTTCGGAGTCACCTAGTGCAG”: the binding signal is 20400 fluorescence intensity (a.u.).

On to “GATCTGATTGAGACATATCTGAAAATAATTTGCACGCAGACGGAGTCACCTAGTGCAG”, for which the binding signal is 30600 fluorescence intensity (a.u.).

Regarding “ATGATAGATTAAATCAAATTATCATGTTATGGGTATAGCCCGGAGTCACCTAGTGCAG”, the binding signal is 53200 fluorescence intensity (a.u.).

For the sequence “GTCCTACATATGCTAAATTGGCAATATGTAAAGATTTACTCGGAGTCACCTAGTGCAG”, the binding signal was 4980 fluorescence intensity (a.u.).

As to “GTAATTGCGGCCCATTAACCTAAATGGGCCGATCGAGTGGCGGAGTCACCTAGTGCAG”, the binding signal is 4580 fluorescence intensity (a.u.).

Consider “CTAACTCAATGATTAAAATCTCGCCAGATCCCTCCTGCGTCGGAGTCACCTAGTGCAG”, for which the binding signal was 16700 fluorescence intensity (a.u.).

Take “CATTGATAGATTGCAAAAGCTAGCTGTCTGGGAGATGGTGCGGAGTCACCTAGTGCAG”: the binding signal is 49500 fluorescence intensity (a.u.).

Turning to “GGCAGCAAGACCAATTTTAATTGAAGACCACGGAAGGAGCCGGAGTCACCTAGTGCAG”, the binding signal was 3450 fluorescence intensity (a.u.).

With “CTAATCCCAGATTGCTAGTGATTAGCACGTAGATACATAGCGGAGTCACCTAGTGCAG”, the binding signal is 21700 fluorescence intensity (a.u.).

Turning to “AAACAAACTAACATGGATTGATTTTCTATAGGATGGAGGGCGGAGTCACCTAGTGCAG”, the binding signal was 25200 fluorescence intensity (a.u.).

As to “CCATCGTAATTGATCGAAAACTGACAACATGTTAGGGTTGCGGAGTCACCTAGTGCAG”, the binding signal was 12700 fluorescence intensity (a.u.).

As for “ACCAATATATATATACTAATTAAATTTGTGGAACTTGGATCGGAGTCACCTAGTGCAG”, the binding signal was 4420 fluorescence intensity (a.u.).

“ATTAAATTTGAAAATTTATTAAATTGTGCTGATAAGTCAACGGAGTCACCTAGTGCAG”: the binding signal is 14500 fluorescence intensity (a.u.).

Consider “GAAGTTATTAACAAATTAGATACATCTCTTGTTTAGATTACGGAGTCACCTAGTGCAG”, for which the binding signal was 4700 fluorescence intensity (a.u.).

As for “TAATAATTTGGGGAGCTTAATTGCTATCCAGTGATATATACGGAGTCACCTAGTGCAG”, the binding signal is 11100 fluorescence intensity (a.u.).

As for “GAGCATGATTACTTAAATATTAGCTAATTCTTTCTTTAAACGGAGTCACCTAGTGCAG”, the binding signal was 15500 fluorescence intensity (a.u.).

As to “TTATTGATTGATTGAATCAGACTGAAATTCCAAACCACGACGGAGTCACCTAGTGCAG”, the binding signal was 63100 fluorescence intensity (a.u.).

Take “ATCTCAATCAGCAACACAAATGACCCTGACCCACGATCCACGGAGTCACCTAGTGCAG”: the binding signal was 20900 fluorescence intensity (a.u.).

For the sequence “GCCGTTAGTTAATTATTATCCGGTAAAGAAGATTAGTAGTCGGAGTCACCTAGTGCAG”, the binding signal is 12200 fluorescence intensity (a.u.).

As to “CGTTTCTTGATTCGATGGTTGATGGATTTTGGTTTGTGGACGGAGTCACCTAGTGCAG”, the binding signal was 4980 fluorescence intensity (a.u.).

Turning to “ATCACCTAATCAATTGAATCCATCAATTCAAGTAGATTCACGGAGTCACCTAGTGCAG”, the binding signal is 9390 fluorescence intensity (a.u.).

Consider “GGCAATCAATTATTAATTGATTAATTCCATGAATAGCACACGGAGTCACCTAGTGCAG”, for which the binding signal is 64900 fluorescence intensity (a.u.).

With “GCACACATGATCAATCAATTAATAGATTAGGTAGGTACGGCGGAGTCACCTAGTGCAG”, the binding signal is 51100 fluorescence intensity (a.u.).

With “AAATATATTCAATTATTGATTTGATGAAACTAATTTCGTACGGAGTCACCTAGTGCAG”, the binding signal is 23500 fluorescence intensity (a.u.).

For “ATTGATTTGATGAAACTAATTTACGGCACAATAGCAAATCCGGAGTCACCTAGTGCAG”, the binding signal is 57600 fluorescence intensity (a.u.).

For “TTATGAAAATATATTTAATTATTGATTTGATGAAACTAATCGGAGTCACCTAGTGCAG”, the binding signal was 5790 fluorescence intensity (a.u.).

For “TATATATATATATATATATAGACACACACATCAACAACAACGGAGTCACCTAGTGCAG”, the binding signal was 16000 fluorescence intensity (a.u.).

In the case of “TTAATTGCTATGTTTTGACCAGTCAACGCATAGGTCGTTTCGGAGTCACCTAGTGCAG”, the binding signal is 15500 fluorescence intensity (a.u.).

With “ATTGCACAGATTGTGACTAATTTGCGAGACGAATCTTTTACGGAGTCACCTAGTGCAG”, the binding signal was 7340 fluorescence intensity (a.u.).

As to “TTGGAATTTGGGGATTGGGAAGAGAGAAATCAGATTGGAACGGAGTCACCTAGTGCAG”, the binding signal is 4300 fluorescence intensity (a.u.).

On to “CGGAAGATTGGAATGGAAATCGGAGAGAGCAGGGGCGGTGCGGAGTCACCTAGTGCAG”, for which the binding signal was 12800 fluorescence intensity (a.u.).

For the sequence “ATTAATTAGCTGCCCGCAGACAAGACCCGTGACTTTGGCCCGGAGTCACCTAGTGCAG”, the binding signal was 23800 fluorescence intensity (a.u.).

Turning to “AATTAACATCAATAACAAAGTGTTGTACTGTAATCATCTTCGGAGTCACCTAGTGCAG”, the binding signal was 4050 fluorescence intensity (a.u.).

Consider “TACAATTATGATTTGCCTTCAAATTTGCATTTTCATATTTCGGAGTCACCTAGTGCAG”, for which the binding signal is 13500 fluorescence intensity (a.u.).

With “TACTATTAATCAATCACATATAATTAACAATTAGTGTGATCGGAGTCACCTAGTGCAG”, the binding signal was 41200 fluorescence intensity (a.u.).

For the sequence “TAGTACTCTCAATTAATTACAAACCACACCATCAAATTCTCGGAGTCACCTAGTGCAG”, the binding signal was 7020 fluorescence intensity (a.u.).

With “ATAATAATTAATATTTCATTAATTATATGCTAACGAGTTTCGGAGTCACCTAGTGCAG”, the binding signal was 43400 fluorescence intensity (a.u.).

Consider “AAAGATTGCCGAGTTTAATTGCAATCAATTACGGGAAGATCGGAGTCACCTAGTGCAG”, for which the binding signal is 52900 fluorescence intensity (a.u.).

For “ATAATTAAAACTCAATTAATCACACGTTATTATCACATCGCGGAGTCACCTAGTGCAG”, the binding signal is 14200 fluorescence intensity (a.u.).

Turning to “TATTTAATTGCAACGAATACAATAGTTTAATCGGATTATACGGAGTCACCTAGTGCAG”, the binding signal is 9360 fluorescence intensity (a.u.).

As for “GAAGATTTAATTGCAACAAATTTAATAGTGCAATCGGATCCGGAGTCACCTAGTGCAG”, the binding signal is 40800 fluorescence intensity (a.u.).

“GCTTAATTAACAATCAACATAACTACTAACTAGTGTTGTTCGGAGTCACCTAGTGCAG”: the binding signal is 57300 fluorescence intensity (a.u.).

As to “GGTTAATCAATCAATCAGTTAATTACACAATTACTCACATCGGAGTCACCTAGTGCAG”, the binding signal is 57300 fluorescence intensity (a.u.).

Consider “TATAATTAATTATTTGCTAGATTTCATTCATATGACAATTCGGAGTCACCTAGTGCAG”, for which the binding signal was 54600 fluorescence intensity (a.u.).
